Measured values as given in PubChem BioAssay (NCATS).
Inconclusive results are not listed. Where a call stands in place of a potency, no number is given. Unmarked numbers belong to inactive results. Activity calls are given as the source filed them. The call rests on the fitted dose curve; in most records, active means well fitted inhibition curve with a large enough effect; inconclusive means small, poorly fitted or top-dose-only effect; inactive means no such curve, though single readings can be large or run the other way.

Tests used:
[1] = tested on: Zika virus NS2B-NS3 protease (unlinked complex); assay: Primary screen GU Rhodamine qHTS for Zika virus inhibitors: Unlinked NS2B-NS3 protease assay (AID 1347159); further: nearly all actives have a fitted effect of over 60% in size
Outline: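 A qHTS format was used, with compound concentrations ranging up to 114 microM. Each compound was preincubated with 25 nM NS2B-NS3 protease, and the substrate was then added at 1.5 microM. Curves were fitted with a 4-parameter Hill model.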

[2] = tested on: Zika virus NS2B-NS3 protease (linked construct); assay: Primary screen NINDS Rhodamine qHTS for Zika virus inhibitors (AID 1347160); further: nearly all actives have a fitted effect of over 55% in size
Outline: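 Kinetic fluorescence (Ex 480 nm, Em 540 nm) over 15 min with 1.5 microM Rhodamine110 peptide and 25 nM linked protease.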
Potency means the concentration at half of the fitted maximal effect.

Row | SMILES | Potency [1] | Potency [2] | activity change, negative = inhibition [1] | activity change, negative = inhibition [2]
1 | COc1ccc2cc(C(C)C(=O)Oc3ccc(C(N)=S)cc3)ccc2c1 (stereo not given) | inactive | inactive | – | –
2 | Cc1nc(NC(=O)N2CCCC2C(N)=O)sc1-c1csc(C(C)(C)C)n1 (stereo not given) | inactive | inactive | – | –
3 | CCCCc1nc2cc(/C=C/C(=O)NO)ccc2n1CCN(CC)CC | inactive | inactive | – | –
4 | C=C(C)C1CCC2(C(=O)O)CCC3(C(=O)O)C(CCC4C5(C)CCC(O)C(C)(C(=O)O)C5CCC43C)C12 (stereo not given) | inactive | inactive | – | –
5 | O=C1CSc2ccccc2N1Cc1cccc(C(F)(F)F)c1 | inactive | inactive | – | –
6 | Cc1ccc(-c2ccc3ncc4c(c3n2)n(C2CCN(C(=O)[C@H](C)O)CC2)c(=O)n4C)cn1 | inactive | inactive | – | –
7 | CCN1CCN(Cc2ccc(NC(=O)c3ccc(C)c(NC(=O)c4cncc(-c5cccs5)c4)c3)cc2C(F)(F)F)CC1 | inactive | inactive | – | –
8 | CC(C)C(CO)Nc1nc(Nc2cc(N)cc(Cl)c2)c2ncn(C(C)C)c2n1 (stereo not given) | inactive | inactive | – | –
9 | COC(=O)C[C@H]1C(C)(C)[C@H](OC(=O)C(C)C)[C@@]2(O)C(=O)[C@]1(C)C1CC[C@]3(C)C(CC(=O)O[C@H]3c3ccoc3)[C@]13O[C@@H]32 (stereo not given in full) | inactive | inactive | – | –
10 | Cc1ccc(S(=O)(=O)c2ccc([N+](=O)[O-])o2)cc1 | inactive | inactive | – | –
11 | CC1(C)CC2C(C1)C(C)(O)C13CC1(COC3=O)C2O (stereo not given) | inactive | inactive | – | –
12 | Cc1cc(C(=O)N2Cc3cnn(C)c3Nc3ccccc32)ccc1CNC(=O)N1CCC[C@H]1C(=S)N1CCCN(C)CC1 | inactive | inactive | – | –
13 | COc1cc2occc2c(O[C@@H]2O[C@H](CO)[C@@H](O)[C@H](O)[C@H]2O)c1CCC(=O)O | inactive | inactive | – | –
14 | CC(C(O)/C=C/C(C)(C)O)C1CCC2(C)C3C(=O)C=C4C(CCC(O)C4(C)C)C3(C)CCC12C (stereo not given) | inactive | inactive | – | –
15 | COC(=O)CC(C)(O)CC(=O)OCc1ccc(O[C@@H]2O[C@H](CO)[C@@H](O)[C@H](O)[C@H]2O)cc1 (stereo not given in full) | inactive | inactive | – | –
16 | CC1CC[C@]2(C(=O)O)CC[C@]3(C(=O)O)C(=CCC4[C@@]5(C)CC[C@H](O[C@@H]6O[C@H](CO)[C@@H](O)[C@H](O)[C@H]6O)C(C)(C)C5CC[C@]43C)C2C1C (stereo not given in full) | inactive | inactive | – | –
17 | CC(C)=CCC[C@](C)(O)[C@H]1CC[C@]2(C)[C@@H]1[C@H](O)CC1[C@@]3(C)CC[C@H](O)C(C)(C)C3[C@@H](O[C@@H]3O[C@H](CO)[C@@H](O)[C@H](O)[C@H]3O[C@@H]3OC[C@@H](O)[C@H](O)[C@H]3O)C[C@]12C (stereo not given in full) | inactive | inactive | – | –
18 | COc1cc(Nc2nc3c(s2)CCCC3c2ccc(F)cc2)ccc1-n1cnc(C)c1 (stereo not given) | inactive | inactive | – | –
19 | C[C@@H]1O[C@@H](O[C@H]2[C@@H]3C=CO[C@@H](O[C@@H]4O[C@H](CO)[C@@H](O)[C@H](O)[C@H]4O)[C@@H]3[C@@]3(CO)O[C@@H]23)[C@H](OC(=O)/C=C/c2ccc(O)c(O)c2)[C@H](O)[C@H]1O | inactive | inactive | – | –
20 | O=C(NCc1cccc(O)c1)c1cc2cc(F)ccc2[nH]1 | inactive | inactive | – | –
21 | Cc1cccc(-c2[nH]c(Cc3cccc(C(N)=O)c3)nc2-c2ccc3nccnc3c2)n1 | inactive | inactive | – | –
22 | Cc1cc(N(C)C)ccc1-c1nc2ccc(-c3nc4ccc(N5CCN(C)CC5)cc4[nH]3)cc2[nH]1 | inactive | inactive | – | –
23 | COC(=O)CC(O)C1OC(c2ccccc2)C(O)C1O (stereo not given) | inactive | inactive | – | –
24 | Cc1cc(OCc2nc(-c3ccccc3Cl)cs2)ccc1OCC(=O)O | 12.6 µM (active) | 14.1 µM (active) | – | –
25 | CC(C)c1nnc(-c2ccc(-c3ccccc3)nc2)n1-c1cccc2nonc12 | inactive | inactive | – | –

Row | SMILES | Potency [1] | Potency [2] | activity change, negative = inhibition [1] | activity change, negative = inhibition [2]
26 | CN1CCN(c2ccc(C(=O)Nc3n[nH]c4ccc(Cc5cc(F)cc(F)c5)cc34)c(NC3CCOCC3)c2)CC1 | inactive | inactive | – | –
27 | Cn1c2ccc(F)cc2c2c(C(=O)N3CCCC3)cn(-c3ccccc3)c(=O)c21 | inactive | inactive | – | –
28 | COc1cc(O)cc(/C=C/c2ccc(O[C@@H]3O[C@H](CO)[C@@H](O)[C@H](O)[C@H]3O)cc2)c1 | inactive | inactive | – | –
29 | Cc1ncc(CCCN(C)C)cc1Nc1ncc2c(n1)-c1ccc(C(F)(F)F)cc1NC(=S)C2 | inactive | inactive | – | –
30 | COc1cc2c(cc1OC)CC(=O)N(CCCNC[C@H]1Cc3cc(OC)c(OC)cc31)CC2 | inactive | inactive | – | –
31 | Nc1nc(-n2cc(C(=O)O)c(=O)c3cc(F)c(N4CC(O)C4)c(Cl)c32)c(F)cc1F | inactive | inactive | – | –
32 | COC(=O)C[C@H]1C(C)(C)[C@H](OC(C)=O)C2CC3=C4CC(=O)O[C@@H](c5ccoc5)[C@]4(C)CCC3[C@@]1(C)C2=O (stereo not given in full) | inactive | inactive | – | –
33 | CNC(=O)c1cccc(-c2ccc3c(N4CCOC[C@@H]4C)nc(N4CCOC[C@@H]4C)nc3n2)c1 | inactive | inactive | – | –
34 | Cc1ccc([N+](=O)[O-])cc1S(=O)(=O)N(C)/N=C/c1cnc2ccc(Br)cn12 | inactive | inactive | – | –
35 | C=C[C@@](C)(O)CC/C=C(\C)C(=O)O[C@@H]1[C@@H]2O[C@]2(C)[C@H]2[C@H](O[C@@H]3O[C@H](CO)[C@@H](O)[C@H](O)[C@H]3O)OC=C[C@@]12O | inactive | inactive | – | –
36 | CN1C2CCC1CC(OC(=O)[C@H](CO)c1ccccc1)C2 (stereo not given in full) | inactive | inactive | – | –
37 | Cc1cc(=O)oc2c(C=O)c(O)ccc12 | 79.4 µM (active) | inactive | – | –
38 | C[C@@H]1O[C@@H](O[C@H]2[C@H](O)[C@@H](O)[C@H](OC[C@H]3O[C@@H](OC(=O)[C@]45CCC(C)(C)C[C@H]4C4=CCC6[C@@]7(C)CC[C@H](O[C@@H]8OC[C@H](O)[C@H](O[C@@H]9O[C@H](CO)[C@@H](O)[C@H](O)[C@H]9O)[C@H]8O)[C@@](C)(CO)C7CC[C@@]6(C)[C@]4(C)CC5)[C@H](O)[C@@H](O)[C@@H]3O)O[C@@H]2CO)[C@H](O)[C@H](O)[C@H]1O (stereo not given in full) | – | – | 4.91% [at 19.1 µM] | 3.05% [at 10.7 µM]
39 | COC(=O)C1=CO[C@@H](O)C2C(CO)=CCC12 (stereo not given in full) | inactive | inactive | – | –
40 | CC12CCC(C(OC3OC(COC4OCC(O)(CO)C4O)C(O)C(O)C3O)C1)C(C)(C)O2 (stereo not given) | inactive | inactive | – | –
41 | O=S(=O)(c1ccc(S(=O)(=O)n2cnc3ccccc32)cc1)N1CCCCCC1 | inactive | inactive | – | –
42 | Cc1cc(OCc2nnc(SC3CCCC3)n2-c2cccnc2)ccc1-c1ccc(S(C)(=O)=O)cc1 | inactive | inactive | – | –
43 | OC/C=C/c1ccc(O[C@@H]2O[C@H](CO)[C@@H](O)[C@H](O)[C@H]2O)cc1 | inactive | inactive | – | –
44 | CC(C)(C)c1cc(Br)cc([C@H](CC(=O)O)NC(=O)CNC(=O)c2cc(O)cc(NC3=NCC(O)CN3)c2)c1 (stereo not given in full) | inactive | inactive | – | –
45 | COc1ccc(/C=C\C(=O)O)c(O[C@@H]2O[C@H](CO)[C@@H](O)[C@H](O)[C@H]2O)c1 | inactive | inactive | – | –
46 | COc1c(/C=C/C(C)(C)O)ccc2c1C(=O)OCc1cc(C)cc(O)c1O2 | inactive | inactive | – | –
47 | CC1C(=O)CC2C3CCC(C(=O)O)C12CC3(C)CO (stereo not given) | inactive | inactive | – | –
48 | CCn1c(=O)c(-c2ccn[nH]2)cc2c(C)nc(N)nc21 | inactive | inactive | – | –
49 | CC(C)(O[C@@H]1O[C@H](CO)[C@@H](O)[C@H](O)[C@H]1O)C(OC(=O)/C=C\c1ccc(O)cc1)C(=O)OCc1ccc(O[C@@H]2O[C@H](CO)[C@@H](O)[C@H](O)[C@H]2O)cc1 (stereo not given in full) | inactive | inactive | – | –
50 | CC(C)c1cc(CNc2nc(Nc3cc(C4CC4)[nH]n3)cc(N3CCN(C)CC3)n2)on1 | inactive | inactive | – | –
